# Values joined by “and” are separate entries in the source; they are usually repeats but may differ in a detail not shown here. Identical values can stand only once.
# Experiments:
# Format in all cases: functional
# [1] = tested on: Plasmodium falciparum; experiment: GSK_TCMDC: Inhibition of Plasmodium falciparum 3D7 in whole red blood cells, using parasite LDH activity as an index of growth. Test compounds present at 2uM
# [2] = tested on: Plasmodium falciparum; experiment: GSK_TCMDC: Inhibition of Plasmodium falciparum Dd2 in whole red blood cells, using parasite LDH activity as an index of growth. Test compounds present at 2uM
# [3] = tested on: HepG2; experiment: GSK_TCMDC: Percent inhibition of human HepG2 cell line. Test compounds present at 10uM.
Compound,Inhibition [1],Inhibition [2],Inhibition [3]
Oc1ccccc1CNCC(O)c1cccc(C(F)(F)F)c1 (stereo not given),100%,97%,1%
O=C(/C=C/c1ccccc1O)NC1CCC(CN2CCC(c3c[nH]c4ccccc34)CC2)CC1 (stereo not given),100%,45% and 73%,11% and 22%
O=C(/C=C/c1ccc(Cl)c(Cl)c1)NCCCCCN1C2CCC1CC(c1c[nH]c3ccccc13)C2 (stereo not given),98%,4%,54%
CC(C)CNCc1ccc(-c2cccc(CN(C(=O)NC3CCCCC3)C3CCN(Cc4ccccc4)CC3)c2)cc1.O=C(O)C(F)(F)F,98%,88%,20%
CN(C)CCc1c[nH]c2ccc(C(=O)Nc3ccc(-c4ccncc4)cc3)cc12.O=C(O)CCC(=O)O,99%,46%,23%
CO[C@@H]1C[C@@H](C(=O)Nc2ccccc2)N(c2ccc(C#N)c3ccccc23)C1,98%,100%,7%
Cc1csc(NC2=NCCN2)n1.Cl,99%,1%,10%
CC[C@H]1CN2CC[C@H]1C[C@@H]2[C@@H](O)c1cc(Cl)nc2ccc(OC)cc12,98%,82%,0%
Cc1[nH]c2ccc(O)cc2c1C1CCN(CC2CCN(C(=O)/C=C/c3ccc(Cl)c(Cl)c3)CC2)CC1,99%,99%,23%
O=C(/C=C/c1ccsc1)NC1CCC(CN2CCC(c3c[nH]c4ccccc34)CC2)CC1 (stereo not given),82%,20%,29%
O=C(/C=C/c1cccc(F)c1)NC1CCC(CN2CCC(c3c[nH]c4ccccc34)CC2)CC1 (stereo not given),99% and 98%,28% and 31%,39% and 35%
COc1ccc(CC(C)NCC(O)c2cccc(Br)c2)cc1 (stereo not given),99%,93%,10%
COc1cc(CN2CCN(c3ccnc(N(C)C4CCN(C)CC4)n3)CC2)cc(Cl)c1O,94%,63%,11%
CN1C2CCC1c1cc(NC(=O)c3cc(-c4ccc(Cl)cc4)cs3)ccc12.O=C(O)C(F)(F)F (stereo not given),90%,35%,62%
Cc1cc(N)nc2cc(CNCCc3ccccc3Br)ccc12.Cl,100%,93%,47%
CN(c1cc(NC(=O)c2cccs2)ccn1)C1CCN(Cc2cccc(F)c2)CC1.O=C(O)C(F)(F)F,94%,95%,0%
CC[C@H]1CN2CC[C@H]1C[C@H]2[C@H](O)c1cc(-c2ccccc2C)nc2ccc(OC)cc12.Cl,100%,98%,16%
CC(C)/C(=C(/F)CN1C(=O)C(NC(=O)c2cc3ccccc3[nH]2)C(=O)N(c2ccccc2)c2ccccc21)c1ccccc1 (stereo not given),98%,82%,7%
CCCCCc1cc(O)c2c(c1)OC(C)(C)CC2C1=CCN(Cc2cnc3ccccc3c2)CC1.Cl.O (stereo not given),98%,98%,27%
C[C@@H](CC1CCCCC1)NCc1ccccc1O,98%,67%,9%

Compound,Inhibition [1],Inhibition [2],Inhibition [3]
COc1cccc(C2(C)CCN(CCCCNC(=O)c3ccc(NC(=O)c4ccc(Cl)cc4)cc3)CC2)c1.Cl,97%,72%,19%
COc1ccc2[nH]cc(C3CCN(Cc4ccc(NC(=O)c5ccc(-c6ccccc6)cc5)cc4)CC3)c2c1,100%,72%,24%
OC(CNCc1ccccc1OC(F)F)c1cccc(C(F)(F)F)c1 (stereo not given),97%,52%,2%
O=C(Nc1ccccc1C(F)(F)F)NC1CCC(CN2CCC(c3c[nH]c4ccccc34)CC2)CC1 (stereo not given),96% and 86%,,46% and 34%
Oc1ccc(CN2CCN(CCOC(c3ccccc3)c3ccccc3)CC2)cc1Cl,98%,77%,7%
CC(Cc1ccc(Oc2ccccc2)cc1)NCC(O)c1cccc(C(F)(F)F)c1 (stereo not given),98%,99%,16%
O=C(/C=C/c1ccc(Cl)c(Cl)c1)NCCC1CCC(N2CCC(c3c[nH]c4ccccc34)CC2)CC1 (stereo not given),100%,99%,91%
O=C(C=Cc1cccc(Cl)c1Cl)NC1CCC(CN2CCC(c3c[nH]c4ccccc34)CC2)CC1 (stereo not given),83% and 100%,,40% and 33%
Cl.OC(CNC1CCCCCCC1)c1ccc(Cl)c(Cl)c1 (stereo not given),100%,99%,17%
Cc1cc(NC(=O)[C@@H](Nc2ccc(C#N)c3ccccc23)C2CCCCC2)ccc1F.O=C(O)C(F)(F)F,95%,83%,10%
CNC(=O)c1ccc2[nH]cc(C3CCN(CC4CCC(NC(=O)/C=C/c5ccccc5Cl)CC4)CC3)c2c1 (stereo not given),100%,19%,12%
O=C(/C=C/c1ccc(Cl)c(Cl)c1)NCC1CCCC(CN2CCC(c3c[nH]c4ccccc34)CC2)C1 (stereo not given),98%,43%,61%
CC[C@H]1CN2CC[C@@H]1C[C@H]2[C@H](O)c1cc(-c2ccccc2)nc2ccc(O)cc12.Cl,99%,99%,14%
CC[C@H]1CN2CC[C@H]1C[C@H]2[C@H](O)c1cc(-c2ccc(C)cc2)nc2ccc(OC)cc12.Cl,99%,99%,22%
Cc1[nH]c2c(C)cc(NS(C)(=O)=O)cc2c1C1CCN(CC2CCN(C(=O)/C=C/c3ccc(Cl)c(Cl)c3)CC2)CC1,100%,99%,33%
COc1cc(C=CC(=O)N2CCC(CN3CCC(c4c[nH]c5ccccc45)CC3)CC2)ccc1O,82%,25%,11%
Cn1cc(CN2CCC(CCOC(c3ccccc3)c3ccccc3)CC2)cn1,99%,100%,27%
CN(C)c1cccc(CN2CC=C(c3c[nH]c4ccc(Cl)cc34)CC2)c1,93%,87%,40%
O=C(/C=C/c1ccc(Cl)c(Cl)c1)N1CCC(CN2CCC(c3c[nH]c4ccc(O)cc34)CC2)CC1,100%,100%,44%
CCOC(=O)c1c(C)n(C2CCCCC2)c2cc(Br)c(O)cc12,98%,71%,1%

Compound,Inhibition [1],Inhibition [2],Inhibition [3]
CC[C@H]1CN2CC[C@@H]1C[C@H]2[C@H](O)c1cc(-c2ccc(Cl)c(Cl)c2)nc2ccc(O)cc12,98%,99%,0%
CCCCCNC(=N)N/N=C/c1c[nH]c2ccc(OC)cc12.Cl,86%,2%,16%
O=C(Cc1c(-c2ccccc2)[nH]c2ccccc12)NC1CCC(CN2CCC(c3c[nH]c4ccccc34)CC2)CC1 (stereo not given),100%,75%,31%
COc1ccc(NC(=S)NC(NC(=O)CF)C(Cl)(Cl)Cl)cc1[N+](=O)[O-] (stereo not given),97%,0%,66%
O=C1Nc2cccc3c2C1(CCCCCN1CC=C(c2c[nH]c4ccccc24)CC1)CCC3 (stereo not given),94%,89%,2%
Cc1ccc(CC(C)NCC(O)c2cccc(Br)c2)cc1 (stereo not given),99%,97%,7%
COc1ccc(CN2CCN(CCOC(c3ccccc3)c3ccccc3)CC2)c(O)c1,96%,84%,19%
Cc1ccc(CC(C)NC[C@H](O)c2cccc(Cl)c2)cc1 (stereo not given in full),93%,64%,0%
CC(=O)N(Cc1ccccc1-c1ccc(CNCCc2ccccc2)cc1)C1CCN(Cc2ccccc2)CC1.O=C(O)C(F)(F)F,100%,85%,24%
CC[C@H]1CN2CC[C@H]1C[C@@H]2[C@@H](OC(=O)c1ccc(Cl)cc1)c1ccnc2ccc(OC)cc12,89%,0%,0%
C=CC12CCN(CC1)C(C(O)c1ccnc3ccc(OC)cc13)C2 (stereo not given),,72%,0%
CN(CC(=O)N1CCN(S(=O)(=O)c2cccc(Cl)c2)CC1CN1CCCC1)c1ccc(Cl)c(Cl)c1 (stereo not given),89%,32%,32%
COc1ccc(C2CNCc3c2cc(OC)c(OC)c3Cl)cc1.Cl (stereo not given),98%,3%,42%
O=C(CCc1ccc(Cl)cc1Cl)NC1CCC(CN2CCC(c3c[nH]c4ccccc34)CC2)CC1 (stereo not given),100% and 97%,,44% and 33%
CCCCCCCc1cc(O)c2c3c(c(=O)oc2c1)CN(C)CC3,97%,100%,0%
Cc1ccc(-n2nc(C)c3c2NC(=O)CSC3c2ccsc2)cc1 (stereo not given),97%,11%,0%
CN1CC=C(c2c[nH]c3ccc(OC(=O)c4ccccc4)cc23)C1,96%,97%,12%
Br.CNCCc1c(O)ccc2ccccc12,94%,0%,6%
